# Source: PubChem BioAssay
# This is a sample that favours compounds with a hit; in the whole collection about 1.7% have one here.
# PTHR1 agonist – qHTS for PTHR1 Agonists: Primary Screen. Parathyroid hormone/parathyroid hormone-related peptide receptor (Homo sapiens), Q03431. HEK293 GP2 PTHR1 cells, GloSensor cAMP luminescence, 1 h. Potency, µM (series often up to 115 µM), for inactives: top-dose activation, most hits filed as activators. hit rate 0.075% among 410,000. AID 743266, 2014; further: potency means the concentration at half of the fitted maximal effect; nearly all actives have a fitted effect of over 55% in size
#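 HEK-293-derived GP2 cells expressing PTHR1 and a GloSensor cAMP reporter, 3,000/well, plated overnight, given luciferin plus IBMX (each 0.5 mM as added) for 1 h at 37 °C, then compound for 1 h at 37 °C. Luminescence was read after 15 min at room temperature.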
# GLP1R inv ag – qHTS of GLP-1 Receptor Inverse Agonists (Inhibition Mode) | Glucagon-like peptide 1 receptor (Homo sapiens), P43220 | HEK293 GLP-1R CRE-luciferase, luminescence, 24 h; GLP-1R form is constitutively active | Potency, µM (series often up to 38.3 µM), for the others: at the highest dose activity change, negative = inhibition, usual class: inhibitors | hit rate 1.6% among 410,000 | AID 624417, 2012; further: potency means the concentration at half of the fitted maximal effect; on the % scale 0 is the no-effect control and ±100 the full control effect; nearly all actives have a fitted effect of over 55% in size
#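 GLP-1R inverse agonism mode: basal reporter luminescence in engineered HEK293 cells measured after one day of compound exposure at 37 deg C, with a 12 min room-temperature detection step.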
# GLP1R cytotox – qHTS of GLP-1 Receptor Inverse Agonists: Cytotox Screen; HEK293 cAMP-luciferase reporter cells, luminescence, 24 h; Potency, µM (highest dose often 38.3 µM), inactives show at the top dose activity change, negative = inhibition, actives largely listed as inhibitors; hit rate 0.13% among 410,000; AID 624418, 2012;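 further: loss of luciferase light is scored as toxicity; potency means the concentration at half of the fitted maximal effect; on the % scale 0 is the no-effect control and ±100 the full control effect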
#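 Cells in DMEM/10% Nu serum/1% pen-strep, 1536-well format. Pre-incubated 12 h, dosed with 23 nL compound, incubated a further 24 h. Luciferase detection, 12 min at room temp, luminescence.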
# GLP1R ag – qHTS of GLP-1 Receptor Agonists. Glucagon-like peptide 1 receptor (Homo sapiens), P43220. HEK293 GLP-1R CRE-luciferase, luminescence, 4-6 h; cells express a hypersensitive GLP-1R form. Potency, µM (titrated, usually from 45.6 µM), for inactives: at the top dose activation, hits mostly activators. hit rate 0.007% among 380,000. AID 624172, 2012; further: potency means the concentration at half of the fitted maximal effect; % of control where 0% means no effect
# LDHA inh – qHTS assay for inhibitors of human lactate dehydrogenase. activity change, % (values are at about 110 or 230 µM). L-lactate dehydrogenase A chain (Homo sapiens), P00338. purified LDHA, NADH/diaphorase-resazurin fluorescence; hits give low values. hit rate 0.15% among 480,000; in the data active means activity change below about -30%; inconclusive means mostly about -25% to -30%;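 further: plate controls were DMSO wells for no effect and wells without enzyme for full effect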
#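 Enzyme activity of human lactate dehydrogenase 5 (2 nM; 0.06 mM NADH, 0.2 mM pyruvate, 5 min, RT) is measured via a resazurin/diaphorase fluorescence readout of residual NADH.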
# IDH1 R132H inh – qHTS for Inhibitors of mutant isocitrate dehydrogenase 1 (IDH1): qHTS; hit rate 0.093% among 390,000; AID 602179, 2012; IDH1-R132H enzyme, NADPH consumption, diaphorase/resazurin fluorescence; Isocitrate dehydrogenase [NADP] cytoplasmic (Homo sapiens), O75874; Potency, µM (top dose mostly 76.6 µM), inactives show at the highest dose activity change, negative = inhibition, usual class: inhibitors; further: potency means the concentration at half of the fitted maximal effect; on the % scale 0 is the no-effect control and ±100 the full control effect; nearly all actives have a fitted effect of over 65% in size
# Target sequence (O75874 whole entry R132H, stated change not applied): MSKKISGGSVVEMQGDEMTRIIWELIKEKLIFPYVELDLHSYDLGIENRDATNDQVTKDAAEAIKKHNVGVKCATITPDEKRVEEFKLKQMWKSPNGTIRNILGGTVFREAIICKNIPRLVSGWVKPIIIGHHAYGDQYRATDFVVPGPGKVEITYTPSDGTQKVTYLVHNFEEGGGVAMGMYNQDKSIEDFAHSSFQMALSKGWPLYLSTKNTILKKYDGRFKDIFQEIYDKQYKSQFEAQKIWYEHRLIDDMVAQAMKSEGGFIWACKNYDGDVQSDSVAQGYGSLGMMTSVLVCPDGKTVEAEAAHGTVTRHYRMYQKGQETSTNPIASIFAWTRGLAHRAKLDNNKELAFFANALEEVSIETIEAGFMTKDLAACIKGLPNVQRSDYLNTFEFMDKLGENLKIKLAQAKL
#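 IDH1-R132H (0.5 ug/mL dispensed) in pH 7.5 Tris buffer was preincubated 30 min with compound, then given a substrate mix of 0.016 mM NADPH and 2 mM alpha-KG for 80 min at room temperature; remaining NADPH was read by diaphorase/resazurin fluorescence.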
# Starred values were filed as active, the others as inactive; i = inactive; ? = inconclusive; / = no result given; ! = a repeat was not active; [ ] = another dose, or the depositor's remark. Unless noted, the call rests on the fitted dose curve; in most records, active means well fitted curve in the direction sought with a large enough effect; inconclusive means small, poorly fitted or top-dose-only effect, or another doubt; inactive means no such curve, though single readings can be large; an effect the other way counts as inactive or inconclusive.
SMILES,PTHR1 agonist,GLP1R inv ag,GLP1R cytotox,GLP1R ag,LDHA inh,IDH1 R132H inh
CCC(=O)Nc1sc2c(c1C#N)CCC(C)C2 (stereo unspecified),/,/,/,/,-1.8,/
O=C(CCCc1cccs1)N(Cc1cccnc1)C1CC1,/,/,/,/,5.1,/
COCCn1c(SCc2ccc(Br)cc2)nnc1-c1cccc(C)c1,/,/,/,/,2.0,/
CC(C)NC(=O)C(C)n1cnc2c1c(=O)n(C)c(=O)n2C (stereo unspecified),/,/,/,/,0.8,/
COc1ccc2oc(C(=O)N3CCN(C(c4ccccc4)c4ccccc4)CC3)c(C)c2c1,i,5.62µM*,0.9%,10.5%,-14.3,0.0%
Cc1cc(OCC(=O)Nc2nc3ccccc3[nH]2)c2c(C)cc(=O)oc2c1,/,/,/,/,-11.9,/
COc1cccc(CN(C)C(=O)c2cc(-c3cccs3)nc3ccccc23)c1,-19.2%,6.31µM*,?,2.6%,-7.7,3.1%
CCN(CC(=O)Nc1cc(S(=O)(=O)N2CCOCC2)ccc1Cl)Cc1ccccc1,-52.7%,?,2.2%,10.7%,-7.4,-12.4%
CC(C)CCNC(=S)Nc1ccc([N+](=O)[O-])cc1,-41.2%,11.2µM*,?,-1.3%,-8.0,1.4%
Fc1ccc(CSc2nc3ccccc3[nH]2)c2ccccc12,-24.6%,10µM*,-9.2%,0.5%,-7.2,-5.6%
O=C(/C=C/c1ccco1)Nc1cccc(S(=O)(=O)N2CCOCC2)c1,-0.9%,36.9%,2.0%,-7.4%,-4.9,0.2%
O=C(NCc1ccccc1Cl)c1ccc(CSc2nc3ccncc3[nH]2)cc1,-9.7%,10µM*,-4.0%,7.8%,-5.2,3.8%
O=C(NCCn1cc(SCc2ccc(C(F)(F)F)cc2)c2ccccc21)c1ccccc1F,-38.3%,?,-11.3%,-12.6%,-0.2,-14.2%
CCOc1ccc(CN2CCC(C(=O)Nc3cccc(-c4ccn[nH]4)c3)CC2)cc1Cl,18.0%,10µM*,?,-1.1%,-7.2,-1.2%
Cc1[nH]c2ccccc2c1C(=O)C(=O)N(C)Cc1ccccc1,/,/,/,/,-6.0,/
CC(CNC(=O)Cn1ccc2cc(S(=O)(=O)N3CCCCCC3)ccc21)c1ccccc1 (stereo unspecified),i,11.2µM*,-8.1%,/,-3.9,0.0%
COc1ccc(S(=O)(=O)N2CCCCCC2)cc1C(=O)NCc1ccc(C)cc1,i,10µM*,-5.8%,-4.1%,-1.4,3.8%
CCOC(=O)N/N=C/c1cn(CCCOc2ccccc2)c2ccccc12,-9.9%,8.91µM*,18.6%,14.3%,-5.5,-3.6%
O=C(CCc1cccnc1)Nc1ccc(N2CCOCC2)cn1,/,/,/,/,-21.5,/
Cc1ccc(OCCn2c(CCNC(=O)C(C)C)nc3ccccc32)cc1,-19.2%[57.5 µM],7.94µM*,-11.1%,-3.4%,-2.1,9.7%
CCCCN(CC)C(=O)CSc1c2c(nc3ccc(Cl)cc13)CCCC2,-24.2%,10µM*,?,/,6.7,-7.7%
Clc1ccc2c(N/N=C/c3cccc(Br)c3)ccnc2c1,-22.1%,12.6µM*,?,-2.9%,-7.1,-1.2%
C[C@@H]1CC=C[C@H]2[C@H]1C(=O)N(Cc1ccccc1)[C@H]2c1ccc2ccccc2c1,-31.0%,?,33.0%,1.3%,-1.6,-5.1%[38.3 µM]
Cc1ccc(NC(=S)N(CCC(C)C)C(C)c2ccncc2)c(Cl)c1 (stereo unspecified),i,10µM*,-7.7%,13.0%,0.3,-20.8%
CCN(CC)S(=O)(=O)c1ccc(C(=O)N(c2ccccc2)c2nc(C)cs2)cc1,/,/,/,/,-23.7,/
SMILES,PTHR1 agonist,GLP1R inv ag,GLP1R cytotox,GLP1R ag,LDHA inh,IDH1 R132H inh
CCn1ncc(Br)c1C(=O)Nc1ccc(C(C)C)cc1,-73.2%,8.91µM*,3.2%,?,1.0,0.5%
c1ccc(Nc2nc(N3CCNCC3)nc(N3CCOCC3)n2)cc1,?,2.51µM*,80.4%,2.8%,-3.7,3.8%
CCCCN(CCCNC(=O)CN1N=C(c2ccc(C)cc2)CCC1=O)c1ccccc1,-15.7%,12.6µM*,-5.2%,/,6.8,7.3%
O=[N+]([O-])c1ccc(N=NN(CCO)CCO)cc1,i,2.3%,?,-7.1%,-6.8,5.8%
CCOP(=O)(OCC)C(Nc1ccccc1)c1ccc2c(c1)OCO2 (stereo unspecified),i,?,-13.2%,-2.8%,-3.4,-3.6%
COc1ccc(Nc2oc(-c3ccccc3C)nc2C#N)cc1,/,/,/,/,8.7,/
COCCNC(=S)N(C)[C@H]1C[C@H]2c3cc(-c4ccccc4)ccc3CCN2C(=O)[C@H]1[C@H](C)O,-23.0%,17.5%,-10.6%,16.1%,-32.1*,-4.4%
Cc1ccc(N2NC3(CCC(C)CC3)NC2=S)cc1 (stereo unspecified),/,/,/,/,5.7,/
CCCC1=Nc2cc(C(=O)NC3CCCCC3)ccc2Sc2ccc(C)cc21,?,0.794µM*,?,/,-9.5,36.6%
COc1cccc(CNC(=O)CN(c2cc(C)cc(C)c2)S(=O)(=O)c2c(C)noc2C)c1,i,10µM*,1.4%,0.5%,1.2,4.4%
C[C@@H]1CN([C@@H](C)CO)C(=O)Cc2cc(NC(=O)Nc3ccc(C(F)(F)F)cc3)ccc2O[C@@H]1CN(C)S(=O)(=O)c1ccc(Cl)cc1,-14.6%,5.62µM*,?,-5.2%,0.8,-3.4%
CC(=O)c1c(-c2ccccc2)nc2n(CCN3CCOCC3)c3ccccc3n12,/,/,/,/,9.8,/
CCCC(=O)Nc1ccc(Cl)c(NC(=O)c2cc(OCC)c(OCC)c(OCC)c2)c1,/,/,/,/,1.4,/
C=CCNC(=O)c1ccc(C(=O)OC)cc1,/,/,/,/,1.9,/
COc1ccc(OCCOC(=O)c2cc(C)nc3ccccc23)cc1,/,/,/,/,-4.1,/
C/C(=N/NC(=O)c1ccc2c(c1)OCO2)c1ccc(Br)s1,i,-12.3%,-0.8%,5.0%,-33.3*,7.2%
COc1ccc(CCNC(=O)c2cc(S(=O)(=O)N(C)c3ccccc3)ccc2Cl)cc1,-15.2%,?,-4.9%,-4.2%,-1.8,6.2%
FC(F)(F)c1ccc(Cl)c(N/N=C/c2ccc(-c3ccccc3)cc2)c1,/,/,/,/,0.0,/
CC(C)(CN1CCNCC1)NS(=O)(=O)c1ccc(Cl)cc1,-23.4%,2µM*,?,14.2%,-4.3,-4.9%
COc1ccc(N2CCN(C(=O)c3oc4ccccc4c3NC(=O)Cc3cccc(OC)c3)CC2)cc1,-25.1%,8.91µM*,-13.0%,3.0%,-1.1,-5.8%
